Structures are written as SMILES. Hit rate of the full screen: of about 2,400 compounds, about 1,400 (58%) were called active. The set was probably picked from earlier hits. This is one part of the list. A number with no mark means an inactive call.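 The calls were made as follows: active = inhibition of 30% or more at any tested dose; inconclusive = primary hits over the limit that were never retested; inactive = the rest.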

As usually defined, the inhibition is the change of the read-out against control, counted positive when it falls. As a reminder, the IC50 is the midpoint of a concentration-inhibition curve.

A short description of this experiment: coupled detection enzyme interference, dose response, artefact control for MgcRacGAP inhibitor project, biochemical, coupled enzyme counter-screen (AID 624351).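 Also: signal is the ADP detection kit reading of free GDP without any GAP enzyme.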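 As to inhibition: 0% = median positive control wells and 100% = median negative control wells.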 Conditions: ADP Hunter coupled enzyme counter-screen, fluorescence, no MgcRacGAP; series mostly up to 80 µM; inhibition: at the top concentration. A general note: Counterscreens check selectivity or assay interference.
On to `COC(=O)c1ccc2c(c1)C(C)(C)C(/C=C/c1ccc(O)cc1)=[N+]2C`, for which the “inhibition” value was 17.5%.
As to `C=CCOc1ccccc1CN1CCCN(C)CC1`, the “inhibition” value was 15.9%.
Regarding `CCCCN(CC)CCNC(=O)CCC(=O)Nc1ccc2nc(N3CCN(C)CC3)cc(C)c2c1`, the “inhibition” value was 18.5%.
Still for that read-out and setting: the same measure for `CCOc1ccc(CN2CCN(Cc3c[nH]c4ccccc34)CC2)cc1`: 26.6%.
Consider `N#CC1=C(S)N(c2ccc(F)cc2)C2(CCCCC2)NC1=O`, for which the “inhibition” value was 0.96%.
For the compound `CN(C)CCNc1ccc(CO)c2sc3ccc(O)cc3c(=O)c12`, the half-maximal inhibitory concentration (IC50) was 35 µM (active).
For the compound `O=C1CCCC(O)=C1C=Nc1ccc(O)cc1`, the IC50 is 18.6 µM (active).
On to `C/C(CCc1ccccc1)=N\NC(=O)C1C2CCCCC21` (stereo not drawn), for which the “inhibition” value was 0.53%.
Turning to `O=c1ccn(-c2ccccc2)[nH]1`, the 50% inhibitory concentration (IC50) was 51.3 µM (active).
Turning to `COc1cc2nc(N3CCNCC3)nc(N)c2cc1OC`, the “inhibition” value was 6.38%.
As for `CCN(CC)c1ccc(C(=C2C=CC(=[N+](CC)CC)C=C2)c2ccc(N(CC)CC)cc2)cc1`, the IC50 is 45.3 µM (active).
On the same count and under the same terms, the same measure for `C=CCN1C(=O)CSC1=Nc1ccc(O)cc1`: 28.9 µM (active); for `CC(=O)Nc1cccc(NC(=O)c2cccc(-c3ccc(O)cc3)c2)c1`: 59.1 µM (active).
For the compound `COc1cc(/C=C/C(=O)OCC(=O)N2CCC(Cc3ccccc3)CC2)ccc1O`, the IC50 is 49.4 µM (active).
As for `C/C(=N\Nc1nc2ccccc2[nH]1)c1ccc(Cl)s1`, the IC50 is 37.8 µM (active).
As to `COc1cc(/C=N/NC(=O)c2cc(-c3c(C)nn(-c4ccccc4)c3C)n[nH]2)ccc1O`, the half-maximal inhibitory concentration (IC50) is 38.8 µM (active).
With `COc1cc(/C=C/C(=O)OCC(=O)c2ccc[nH]2)ccc1O`, the IC50 is 25.9 µM (active).
With `Cc1nc(S/C(=C\c2ccc(-c3ccc(C(=O)O)c(Cl)c3)o2)C(=O)O)n[nH]1`, the “inhibition” value was 8.4%.
In the case of `CCN(CC)S(=O)(=O)c1cccc(C(=O)N/N=C/c2ccc(OC)c(O)c2)c1`, the IC50 is 81.2 µM (active).
As for `Cc1cc(NC(=O)CN2CCN(C)CC2)no1`, the “inhibition” value was 17.2%.
`CCN(Cc1ccncc1)Cc1ccc(OC)c(OC)c1`: the “inhibition” value was 3.65%.
On to `O=C(Nc1ccc(C2=NCCN2)cc1)c1ccc(C(=O)Nc2ccc(C3=NCCN3)cc2)c(Cl)c1`, for which the “inhibition” value was 6.39%.
On to `COc1ccc(NC(=O)Nc2ccc(N(C)C)cc2)cc1`, for which the half-maximal inhibitory concentration (IC50) is 21.9 µM (active).
`CC(C(=O)NC(=O)NC1CCCCC1)N1CCN(c2ccc(O)cc2)CC1` (stereo not drawn): the half-maximal inhibitory concentration (IC50) was 69.7 µM (active).
Consider `O=S(=O)(O)c1cc(O)c(N=Nc2ccc(O)cc2O)c2ccccc12`, for which the IC50 is 30.7 µM (active).
On the same count and under the same terms, the same measure for `COc1cc(/C=C/C(=O)OCC(=O)NCC2CCCCC2)ccc1O`: 35.4 µM (active); for `CCOC(=O)N/N=C/c1ccc(N2CCOCC2)s1`: 53 µM (active).
For the compound `Nc1ccc2[nH]c(=S)[nH]c2c1`, the IC50 was 21 µM (active).
Take `CN1CCCCCC1=Nc1ccccc1C#N`: the “inhibition” value was 22.3%.
For `COc1cc(OC)cc(C(=O)N2CCN(Cc3ccc4c(c3)OCO4)CC2)c1`, the “inhibition” value was 16.2%.
`COc1cc(/C=C/C(=O)OCC(=O)NCCCc2ccccc2)ccc1O`: the half-inhibitory concentration (IC50) is 33.5 µM (active).
In the case of `COc1ccc(CN(C)CCc2ccccn2)c(OC)c1OC`, the “inhibition” value was 18.1%.
Consider `CC(C)=NNc1cc([N+](=O)[O-])cc2c1C(=O)N(C)S2=O` (stereo not drawn), for which the “inhibition” value was 2.89%.
As for `CCN1CCCC1CNCC(=O)Nc1ccc(OC(F)(F)F)cc1` (stereo not drawn), the “inhibition” value is 16.9%.
Regarding `O=C(CNC(=O)C1COc2ccccc2O1)N/N=C/c1ccc(O)cc1O` (stereo not drawn), the IC50 is 66.8 µM (active).
`Cc1nc2ccc(C(=O)Nc3ccc(N(C)C)cc3)cc2s1`: the IC50 was 58.9 µM (active).
On the same count and under the same terms, the same measure for `Nc1ccc(N2CCN(C(=O)c3cccs3)CC2)cc1`: 22.1 µM (active).
Take `CCOc1ccc(C2NC(=O)C(C#N)=C(S)N2c2cccc(C)c2)cc1OC` (stereo not drawn): the “inhibition” value is 3.96%.
As for `CCN(c1ccccc1)S(=O)(=O)c1ccc(N2CCN(c3ccc(O)cc3)CC2)nc1`, the 50% inhibitory concentration (IC50) was 53.5 µM (active).
`Cc1cccc(N2C(=O)/C(=C\c3ccc(C(=O)O)cc3)c3ccccc3C2=O)c1`: the “inhibition” value is 2.03%.
As to `COc1ccccc1Nc1n[nH]c(=S)s1`, the IC50 was 46.8 µM (active).
On to `C[n+]1c(-c2ccccc2)cc2c(=Cc3ccc([N+](=O)[O-])cc3)c3ccccc3n21`, for which the “inhibition” value is 5.28%.
In the case of `CSCCOC(=O)C1=C(C)Nc2ccc(C)cc2S1`, the half-maximal inhibitory concentration (IC50) is 35.6 µM (active).
Regarding `COc1ccc(OCCn2ccnc2C)cc1`, the “inhibition” value is 13.6%.
Same read-out and setting: the same measure for `COc1ccc(CN(C)CCc2ccccn2)cc1OC`: 20.1%.
On the same count and under the same terms, the same measure for `CCC1(c2ccccc2)NC(=O)N(CC(=O)Nc2ccc(N3CCCC3)cc2C)C1=O` (stereo not drawn): 27.8%.
For `COc1ccc(/C=N/N=C2/NC(=O)C(CC(=O)O)S2)cc1OCc1ccc(Cl)cc1Cl` (stereo not drawn), the “inhibition” value was 6.87%.
Consider `COc1cc2oc(-c3ccc(O)cc3)cc(=O)c2c(OC)c1O`, for which the IC50 is 21.9 µM (active).
Regarding `Cc1ccc(-c2cnc(NCc3cc4c(cc3[N+](=O)[O-])OCO4)n2C)cc1C`, the “inhibition” value was 26.1%.
As to `C(=N\N1CCOCC1)/c1nc(-c2ccccc2)n2ccccc12`, the concentration for half-maximal inhibition (IC50) was 25.7 µM (active).
Regarding `CN1C(=O)/C(=C/C=C2/CCCN2C)N(C)C1=S`, the IC50 was 24.6 µM (active).
Turning to `COCCNCc1nc2sc(C)c(-c3ccccc3)c2c(=O)[nH]1`, the “inhibition” value was 12.2%.
`CN(C)c1ccc(NC(=O)CN2C(=O)c3ccccc3C2=O)cc1`: the IC50 is 83.9 µM (active).
As to `NS(=O)(=O)c1ccc(Nc2nc(-c3ccc(O)cc3O)cs2)cc1`, the IC50 is 48.8 µM (active).
Regarding `C=CCn1c(SCC(C)=O)nnc1-c1cc(-c2ccccc2)sc1N`, the concentration for half-maximal inhibition (IC50) was 50.1 µM (active).
Consider `Cc1c(NC(=S)N/N=C/c2ccc(O)cc2)c(=O)n(-c2ccccc2)n1C`, for which the IC50 was 68.4 µM (active).
Turning to `COc1cc(/C=N/Nc2nc(N3CCCC3)nc(N3CCCC3)n2)ccc1O`, the half-maximal inhibitory concentration (IC50) was 79.1 µM (active).
As to `CCN(CC)c1ccc(NC(=O)c2ccc(Br)o2)cc1`, the half-inhibitory concentration (IC50) is 29.2 µM (active).
In the case of `CCN(CC)CCCC(C)NC(=O)c1c(NC(=O)c2ccccc2)sc2c1CCCC2` (stereo not drawn), the “inhibition” value is 14.1%.
For the compound `COc1cc(CN2CCC(C(=O)NC3CCCC3)CC2)cc(Br)c1O`, the “inhibition” value is 7.21%.
As to `CCn1c2ccccc2c2cc(NC(=O)CNC)ccc21`, the “inhibition” value was 22.4%.
Take `COc1cc(-c2nc3cnccn3c2Nc2c(C)cccc2C)ccc1O`: the concentration for half-maximal inhibition (IC50) was 52.8 µM (active).
`O=C1c2cccc(NCCNCCO)c2C(=O)c2cccc(NCCNCCO)c21`: the “inhibition” value is 15.9%.
Take `COc1ccccc1OCC#CCn1ccnc1`: the “inhibition” value was 17.3%.
For the compound `COc1cc(CN2CCC(C(=O)N3CCN(c4ccccc4F)CC3)CC2)ccc1O`, the “inhibition” value is 20.6%.
`CC(=O)N1CCN(c2ccc(NCc3ccccc3)cc2)CC1`: the IC50 is 8.44 µM (active).
Take `COc1cc(-c2nc3ccc(C)cn3c2Nc2ccc3c(c2)OCCO3)ccc1O`: the concentration for half-maximal inhibition (IC50) was 34.4 µM (active).
For the compound `CC1=NN(c2ccc(Cl)c(C(=O)O)c2)C(=O)/C1=C/c1ccc(-c2ccccc2[N+](=O)[O-])o1`, the “inhibition” value was 8.7%.
